# Source: PubChem BioAssay
# LmPK inhibitor = qHTS Assay for Inhibitors of Leishmania Mexicana Pyruvate Kinase (LmPK); Q27686; 0.37% of 290,000 active; Potency, µM (top dose mostly 57.5 µM), usual class: inhibitors; purified LmPK, Kinase-Glo ATP luminescence, 1 h; AID 1721, 2009
# Target sequence (Q27686 whole entry, looked up): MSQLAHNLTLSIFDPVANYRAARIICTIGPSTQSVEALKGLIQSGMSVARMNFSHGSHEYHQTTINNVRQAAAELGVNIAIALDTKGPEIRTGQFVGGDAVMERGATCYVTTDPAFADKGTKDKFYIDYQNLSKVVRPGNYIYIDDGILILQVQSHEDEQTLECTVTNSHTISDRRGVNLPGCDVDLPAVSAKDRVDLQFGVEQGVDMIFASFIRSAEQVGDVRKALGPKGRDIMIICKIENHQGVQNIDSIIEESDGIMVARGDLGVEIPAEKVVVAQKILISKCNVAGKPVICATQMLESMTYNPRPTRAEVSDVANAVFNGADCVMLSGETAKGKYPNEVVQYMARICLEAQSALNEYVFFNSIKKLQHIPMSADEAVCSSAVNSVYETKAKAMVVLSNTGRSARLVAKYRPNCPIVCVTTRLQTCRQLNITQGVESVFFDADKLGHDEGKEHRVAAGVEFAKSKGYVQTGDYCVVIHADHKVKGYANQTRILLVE
#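 Purified LmPK (0.1 nM) converted ADP (0.1 mM) to ATP with PEP (0.5 mM) in imidazole buffer pH 7.2 with KCl and MgCl2, 1 h at room temperature. ATP was read by Kinase-Glo luminescence; data normalized to uninhibited and no-enzyme controls.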
# NS1 function inh = qHTS Assay for Inhibitors of Influenza NS1 Protein Function. 0.4% of 270,000 active. Potency, µM (doses to about 46.1 µM); calls by dose curve; further: actives are rising curves; nearly all actives have a fitted effect of over 50% in size
#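 Compounds were scored for reversing the slow growth caused by influenza A NS1 in S. cerevisiae, measured by optical density at 600 nm. Assay medium contained 2% galactose at pH 6.0; NS1-free yeast of the same strain were the positive control.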
# Sm TGR block = qHTS Assay for the Inhibitors of Schistosoma Mansoni Peroxiredoxins; purified TGR, DTNB reduction, TNB absorbance 405 nm; Potency, µM (titrated, usually from 114 µM), most hits filed as inhibitors; 3% of 360,000 active; AID 485364, 2010; further: nearly all actives have a fitted effect of over 60% in size
#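 First, TGR (20 nM dispensed) and NADPH were mixed with compound. Second, a 15 min room-temperature incubation followed. Third, further NADPH and then DTNB were added to start the reaction. Finally, TNB absorbance was monitored kinetically.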
# RE007 growth inh = qHTS Assay for Inhibitors of the HIV-1 protein Vpr. S. pombe RE007 Vpr strain, BacTiter-Glo ATP luminescence, 24 h. Potency, µM (top dose mostly 92.2 µM), most hits filed as inhibitors. 0.21% of 360,000 active. AID 651644, 2012; active means well fitted falling curve with a large enough effect; inconclusive means small, poorly fitted or top-dose-only effect; inactive means no such curve, though single readings can be large or run the other way; further: nearly all actives have a fitted effect of over 50% in size
#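 Fission yeast strain RE007, carrying one chromosomally integrated HIV-1 vpr copy, was seeded at OD 0.01 in PMG+AL medium with 23 nL pinned compound. After 24 h at 30 °C and 99% humidity, viability was read by BacTiter-Glo luminescence.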
# Tb PYK inh = qHTS of Trypanosoma Brucei Inhibitors | Potency, µM (highest dose often 76.8 µM), usual class: inhibitors | AID 624173, 2012 | 0.12% of 410,000 active | pyruvate kinase (Trypanosoma brucei), Q57TT1 | TbPYK enzyme, Kinase-Glo Plus ATP luminescence, 45 min; further: nearly all actives have a fitted effect of over 50% in size
#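 Activity of T. brucei pyruvate kinase was followed by Kinase-Glo Plus luminescence after the enzyme reacted 45 min at room temperature with 130 uM ADP (final) and substrate. Test compounds were added before ADP at multiple concentrations.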
# Giardia FBPA inh = qHTS Assay for Inhibitors of Fructose-1,6-bisphosphate Aldolase from Giardia Lamblia; A8B2U2; purified Giardia FBPA; Potency, µM (titrated, usually from 59.6 µM), most hits filed as inhibitors; 0.71% of 290,000 active; further: nearly all actives have a fitted effect of over 55% in size
#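 40 nM FBPA preincubated 10 min at RT with compound (up to 57.5 uM final), then substrate plus GAPDH/TPI/NAD/arsenate coupling and diaphorase/resazurin added. Fluorescence read after 20 min at RT, 525/598 nm.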
# A number is an active result; . = inactive; ? = inconclusive; / = no result shown; ! = not confirmed by another sample; [ ] = another dose, or the depositor's remark. Sampled rows, rich in hits. Any-hit rate of the full collection: about 3.5%. Unless noted, the call rests on the fitted dose curve; in most records, active means well fitted curve in the direction sought with a large enough effect; inconclusive means small, poorly fitted or top-dose-only effect, or another doubt; inactive means no such curve, though single readings can be large; an effect the other way counts as inactive or inconclusive.
SMILES,LmPK inhibitor,NS1 function inh,Sm TGR block,RE007 growth inh,Tb PYK inh,Giardia FBPA inh
CCOc1ccc(NC(=O)C(=O)NCCc2csc(-c3ccc(F)cc3)n2)cc1,/,/,.,/,.,/
Cc1cc(C)c2c(-n3cccc3)c(C(=O)NCc3cccc(F)c3)sc2n1,/,/,.,/,.,/
O=C(C1=C[C@@H](c2ccc(Br)cc2)C[C@@H](OCCCCO)O1)N1CCN(Cc2ccccc2)CC1,.,.,20µM,.,.,.
Cc1ccc(C(=O)CSc2nnc(-c3ccco3)n2Cc2ccccc2)cc1,.,.,.,.,?,.
CCOC(=O)c1c(C)oc2c1c1c(c3ccccc32)OCN(CCCC(=O)O)C1,.,.,.,.,.,?
Cc1ncc(CSc2nnnn2-c2ccccc2)c(N)n1,.,.,45µM,.,.,.
Cc1ccc(NC(=O)C2CCCN2S(=O)(=O)c2cccc3cccnc23)cc1C (stereo not given),/,/,.,/,.,/
CCCOc1ccc(C2C(C(=O)c3ccco3)=C(O)C(=O)N2CCN2CCOCC2)cc1OC (stereo not given),.,.,40µM,/,/,.
Cc1csc(NC(=O)c2cccn2C)n1,18µM,.,.,.,.,/
CC1CC(C)CN(C(=O)/C=C/c2ccc([N+](=O)[O-])s2)C1 (stereo not given),.,/,13µM,.,.,.
COc1cc(Nc2ncc3c(n2)CCN(Cc2cc(Br)cs2)C3)cc(OC)c1,/,/,.,/,.,/
CC(/C=N/NC(=O)c1cccs1)=C\c1ccco1,.,/,31.6µM,.,.,?
CN1C(=O)/C(=C/c2ccc(N3CCCCCC3)o2)C(=O)NC1=S,.,.,40µM,.,.,.
Cc1ccc(N(C)C(=O)C2CCN(S(=O)(=O)c3cn(C)cn3)CC2)cc1,/,/,.,/,.,/
CCOc1cc(/C=N/NC(=O)c2ccccn2)ccc1OC(=O)c1ccc(F)cc1,.,.,50.1µM,.,.,/
Cc1ccc(N2C(=O)C(Cl)=C(N3CCN(C)CC3)C2=O)c(C)c1,.,.,?,.,.,.
O=S(=O)(CCSc1nc2ccccc2s1)c1nc2ccccc2s1,.,.,0.1µM,.,.,.
CCOc1cc(CNc2ccc(O)cc2)cc(Br)c1OCc1ccccc1F,.,.,.,?,?,?
C=CCc1ccc(OCc2ccc(C(=O)Nc3ccc(NC(C)=O)cc3)o2)c(OC)c1,.,.,45µM!,.,.,.
Cc1ccc(/C=C/C(=O)NC2CCCCCCC2)o1,.,.,2.51µM,.,7.94µM,.
Cc1cccc(NC(=O)c2cccc(N3C(=O)C4C5C=CC(C6CC56)C4C3=O)c2)c1 (stereo not given),.,.,.,.,.,.
CCOc1ccccc1NC(=O)c1ccc2c(c1)CCN2S(C)(=O)=O,/,/,.,/,.,/
COC(=O)c1sccc1NC(=O)Nc1cccc(OC)c1,.,.,.,32µM,.,/
CCCCn1nnc(NC(=O)c2ccc(-c3cccc(Cl)c3)o2)n1,.,.,25µM,.,.,.
COc1ccc(-c2nnc(SCC(=O)N(C)C3CCCCC3)o2)cc1OC,/,/,.,/,.,/
SMILES,LmPK inhibitor,NS1 function inh,Sm TGR block,RE007 growth inh,Tb PYK inh,Giardia FBPA inh
COc1ccccc1N1CCN(Cc2cc(COC(C)C)c3cccnc3c2O)CC1,/,/,?,/,.,/
Cc1nn(-c2ccc3nnc(C)n3n2)c(C)c1CCC(=O)Nc1ccc(OC(F)(F)F)cc1,/,/,.,/,.,/
CCCCn1c(=O)n(-c2cc(OC)ccc2OC)c(=O)c2c3c(sc21)CN(C(C)=O)CC3,/,/,.,/,.,/
COC(=O)CCC(=O)OC1(C)C(=O)C=C2C=C(c3ccsc3)OC=C2C1=O (stereo not given),/,/,/,.,.,.
COc1ccc(NC(=O)CC2C(=O)N(c3cccc(OC)c3)C(=O)N2Cc2ccco2)cc1 (stereo not given),.,.,44.7µM,.,.,.
CCOC(=O)c1ccc(N2C(=O)CC(Nc3ccc(O)cc3)C2=O)cc1 (stereo not given),.,.,.,.,.,.
CC(=O)NS(=O)(=O)c1ccc(NC(=O)/C=C/c2ccc(C)o2)cc1,.,.,/,.,?,.
COc1cc(OC)c(OC)cc1CNc1cc(C)ccc1OC,.,.,40µM,.,.,.
CCC(=O)N(Cc1cc2ccc(C)cc2[nH]c1=O)c1ccccc1OC,.,?,89µM,.,.,.
COc1ccc(C(=O)Nc2ccc3c(c2)OCCO3)cc1,25µM,.,.,.,.,.
CN(C)c1nc(N)nc(/C(C#N)=C/C2CC3C=CC2C3)n1 (stereo not given),.,.,40µM,.,.,?
CCCC(=O)Nc1nnc(SCc2cc(=O)n3ccccc3n2)s1,/,/,.,/,.,/
O=C(CC(c1ccc(F)cc1)c1ccco1)N1CCCC1 (stereo not given),.,.,14µM,.,.,.
Cc1ccc(N2C(=O)C3ON(c4ccccc4)C(c4ccncc4)C3C2=O)cc1 (stereo not given),.,.,16µM,.,.,.
CC1=C(C(=O)OC2CCCC2)C(c2ccccc2Cl)CC(=O)N1 (stereo not given),/,/,.,/,.,/
CCN1C(=O)c2ccccc2Sc2ccc(NC(=O)c3ccc(C#N)cc3)cc21,/,/,.,/,.,/
O=[N+]([O-])C(/C=C(/Cl)[N+](=O)[O-])=C(N1CCCCC1)N1CCCCC1,.,.,25µM,.,.,.
CCOc1cc(C(=O)Nc2cc3c(cc2N2CCCC2)n(C)c(=O)c(=O)n3C)cc(OCC)c1OCC,/,/,50.1µM,/,.,/
O=C(c1ccccc1)C1OC1C(=O)c1ccccc1 (stereo not given),/,/,/,.,.,/
Cc1cccc(-n2c(=O)c3c(c4cc(C)ccc4n3C)n(CC(=O)Nc3ccc(C)c(C)c3)c2=O)c1,/,/,.,/,.,/
CSc1ncc(Cl)c(C(=O)N(Cc2ccccc2Cl)C2CCS(=O)(=O)C2)n1 (stereo not given),/,/,.,/,.,/
Cc1ccc(-c2ccc(CCC(=O)O)n2-c2cccc(O)c2)cc1,.,.,14µM,.,.,.
CC(=O)c1cc(-c2ccccc2)n(CC(=O)N2CCC(C)CC2)c1C,.,.,.,.,.,.
O=S(=O)(CCc1ccncc1)C1Cc2cccc3cccc1c23 (stereo not given),.,?,35µM,.,.,.
N#CC1=C(S)N(c2ccccc2)C(c2ccc(-c3cc(Cl)ccc3Cl)o2)NC1=O (stereo not given),.,.,.,.,.,.
CCOC(=O)C1=C(C)N(c2ccc(OC)cc2)C(=O)/C1=C\c1ccc(O)c(OCC)c1,31.6µM,.,4.47µM,.,.,?
Cc1cn2c(=O)cc(COC(=O)c3ccc(NC(=O)c4ccc(F)cc4)cc3)nc2s1,/,/,.,/,.,/
CCOc1ccc(-n2cc(-c3ccccc3)c3c(NCc4ccc(F)cc4)ncnc32)cc1,/,/,79µM,/,.,/
COc1ccc(-n2cc(C(=O)Nc3ccccc3C#N)c3ccccc3c2=O)cc1,/,/,.,/,.,/
